# Where “and” joins values, the source holds several entries; their conditions need not be identical. Equal entries are not always repeated. Structures can show the parent of a compound that is named as a salt.
# Columns and labels:
# Assay in all cases: cell viability relative to vehicle control; higher = less cytotoxic
# Conditions in all cases: 10 µM
# K562 = tested on: K562
# How it was run: (§1)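 Each screen used CRISPR-edited mutant and wild-type clones from four leukaemia lines. Compounds were acoustically dispensed at a single 10 µM dose, and CellTiter-Glo luminescence was read after 48 h with the supernatant first removed. Viability was analysed in Genedata Screener and given as percent of the on-plate vehicle control.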
# MARIMO = tested on: MARIMO
# How it was run: as §1
# MOLM14 = tested on: MOLM14
# How it was run: as §1
# OCI-AML2 = tested on: OCI-AML2
# How it was run: as §1
Compound,cell viability (K562; SRSF2 genotype: SRSF2 P95H/wt),cell viability (K562; SRSF2 genotype: SRSF2 wt/wt) [%],cell viability (MARIMO; SRSF2 genotype: SRSF2 P95H/wt) [%],cell viability (MARIMO; SRSF2 genotype: SRSF2 wt/wt) [%],cell viability (MOLM14; SRSF2 genotype: SRSF2 P95H/wt) [%],cell viability (MOLM14; SRSF2 genotype: SRSF2 wt/wt) [%],cell viability (OCI-AML2; SRSF2 genotype: P95H/wt) [%],cell viability (OCI-AML2; SRSF2 genotype: wt/wt) [%]
COC(=O)[C@H](CC(C)C)NC(=O)c1ccc(NC[C@@H](N)CS)cc1-c1cccc2ccccc12 [GGTI 298 TFA salt],7.41% and 14.8%,31.9,55,51.1,41,50.6,40.6,37.7
CC(C)(CO)c1cc2cc(NC(=O)C3(c4ccc5c(c4)OC(F)(F)O5)CC3)c(F)cc2n1C[C@@H](O)CO,95.8% and 95.3%,87.5,92.7,109,91.5,91.7,95.7,96
COc1cc(/C=C/C(=O)N2CCN(CC(=O)N3CCCC3)CC2)cc(OC)c1OC [Cinepazide maleate],102% and 105%,99.2,99.5,106,106,105,106,108
CC(C)(C)c1ccc(S(=O)(=O)NCc2ccc(C(=O)Nc3cccnc3)cc2)cc1,31.8% and 20.2%,26.6,20.9,32.5,9.88,1.9,5.52,5.41
COc1c/c(=C2\C=c3ccccc3=N2)[nH]/c1=C\c1[nH]c(C)cc1C [Obatoclax mesylate (GX15-070)],2.96% and 5.97%,9.27,23.4,23.6,6.74,7.58,2.7,13.3
CC1=C(CC(=O)O)c2cc(F)ccc2/C1=C\c1ccc([S+](C)[O-])cc1 (centres undefined) [Sulindac (Clinoril)],109% and 99.8%,96.8,88.6,112,92.5,100,94.2,102
O=C(Nc1ccccc1)N1CCN(c2nc(-c3ccccc3)ns2)CC1,79.1% and 89.2%,91.6,87,92.7,90.5,99,62.7,70.3
CCCCCCCCOc1ccccc1C(=O)Nc1ccc(C(=O)OCC[N+](C)(CC)CC)cc1 [Otilonium Bromide],78.5% and 92%,92.3,84.9,84.5,76.7,89,34.4,70.2
CC(C)=CCC/C(C)=C/C=O [Citral],96% and 106%,94.4,88.4,98.9,88.2,94.8,95.3,92
CCn1cc(C(=O)O)c(=O)c2ccc(C)nc21 [Nalidixic acid (NegGram)],96.8% and 104%,106,107,101,105,109,104,91.1
CCCN(CCC)C(=O)C1=Cc2ccc(-c3ccc(C(=O)N4CCCC4)cc3)cc2N=C(N)C1 [Motolimod (VTX-2337)],34.5% and 40.5%,38.8,33.2,25.7,26.5,31,21.7,29
COc1ccc2cccc(CCNC(C)=O)c2c1 [Agomelatine],110% and 101%,104,97.7,106,104,102,101,101
CCC(=O)OCC(=O)[C@@]1(OC(=O)CC)[C@@H](C)C[C@H]2[C@@H]3CCC4=CC(=O)C=C[C@]4(C)[C@@]3(F)[C@@H](O)C[C@@]21C [Betamethasone Dipropionate (Diprolene)],96.7% and 103%,98.8,106,109,94.5,96,113,120
CC(=O)OCC1=C(C(=O)O)N2C(=O)C(NC(=O)CSC(=NC(C)C)NC(C)C)C2SC1 (centres undefined) [Cefathiamidine],103% and 98.2%,103,103,110,96.1,104,102,113
COc1cc(/C=C/C(=O)O)ccc1O [Fumalic acid (Ferulic acid)],98.4% and 103%,100,92.1,105,103,101,92.9,105
C#CC[C@H](c1nc2cc(Cl)ccc2c(=O)n1Nc1ccccc1)N(CCCN)C(=O)c1cccc(Cl)c1F,0.47% and 0.44%,0.4,0.46,0.55,0.39,0.42,0.41,0.45
CC1(C)CCC2(C(=O)O)CCC3=C(C(CCl)CC4C3(C)CCC3C4(C)CC(O)C(O)C3(C)C(=O)O)C2C1 (centres undefined) [Senegenin],107% and 97.9%,104,96.8,108,100,106,105,113
CC(C)=CCC[C@](C)(O[C@@H]1O[C@H](CO)[C@@H](O)[C@H](O)[C@H]1O)[C@H]1CC[C@]2(C)[C@@H]1[C@H](O)C[C@@H]1[C@@]3(C)CC[C@H](O[C@@H]4O[C@H](CO)[C@@H](O)[C@H](O)[C@H]4O[C@@H]4O[C@H](CO)[C@@H](O)[C@H](O)[C@H]4O)C(C)(C)[C@@H]3CC[C@]12C [Ginsenoside Rd],99.2% and 91.3%,93.4,94,96.8,91.8,94.5,88,103
O=C(O)/C=C/c1ccc(Cn2ccnc2)cc1 [Ozagrel],102% and 100%,94.6,101,106,102,100,98.1,99.6

Compound,cell viability (K562; SRSF2 genotype: SRSF2 P95H/wt),cell viability (K562; SRSF2 genotype: SRSF2 wt/wt) [%],cell viability (MARIMO; SRSF2 genotype: SRSF2 P95H/wt) [%],cell viability (MARIMO; SRSF2 genotype: SRSF2 wt/wt) [%],cell viability (MOLM14; SRSF2 genotype: SRSF2 P95H/wt) [%],cell viability (MOLM14; SRSF2 genotype: SRSF2 wt/wt) [%],cell viability (OCI-AML2; SRSF2 genotype: P95H/wt) [%],cell viability (OCI-AML2; SRSF2 genotype: wt/wt) [%]
Cn1nnc2c(C(N)=O)ncn2c1=O [Temozolomide],99.9% and 108%,101,94.5,94.2,86,99.2,94.9,96.6
C[C@@H]1CC[C@@]2(OC1)O[C@H]1C[C@H]3[C@@H]4CC=C5C[C@@H](O[C@@H]6O[C@H](CO)[C@@H](O)[C@H](O[C@@H]7O[C@H](CO)[C@@H](O)[C@H](O)[C@H]7O)[C@H]6O[C@@H]6O[C@@H](C)[C@H](O)[C@@H](O)[C@H]6O)CC[C@]5(C)[C@H]4CC[C@]3(C)[C@H]1[C@@H]2C [Gracillin],31.2% and 29.4%,1.47,70.2,11.4,12,0.55,5.61,4.21
O=C(O)c1ccc(CN2CCC(CN[C@@H]3C[C@H]3c3ccccc3)CC2)cc1,98.9% and 101%,95.4,92.3,91,98.7,87.2,78.3,91.6
C=C1CCOC1=O [2-Methylenebutyrolactone],106% and 101%,104,97.3,105,88.6,107,125,126
O=c1oc2cc(O)ccc2s1 [Tioxolone],95.7% and 106%,105,103,101,101,103,102,97.4
CCC[C@H](NC(=O)[C@@H]1[C@H]2CCC[C@H]2CN1C(=O)[C@@H](NC(=O)[C@@H](NC(=O)c1cnccn1)C1CCCCC1)C(C)(C)C)C(=O)C(=O)NC1CC1 [Telaprevir (VX-950)],87.5% and 92%,80.2,68.6,86.1,89.5,99.2,85.9,98.7
CC(CNC(=O)c1cccnc1)NC(=O)c1cccnc1 (centres undefined) [Nicaraven],100% and 95.4%,107,106,108,101,104,101,98.4
CCN(CC)CC(O)CNc1ccc(NCC2CO2)c2c1C(=O)c1ccccc1C2=O (centres undefined),1.64% and 0.64%,3.62,1.76,2.11,2.26,0.31,0.66,0.95
COc1ccccc1N1CCN(CCCNc2cc(=O)n(C)c(=O)n2C)CC1 [Urapidil hydrochloride],102% and 95.6%,96.9,97.8,102,99.6,98,96.8,95.2
CC(=O)OC1C[C@H](C)CCC1C(C)C (stereo partly drawn) [(1R)-(-)-Menthyl acetate],98% and 101%,101,92.4,97.6,98.5,106,104,114
Nc1ccc(Cl)cc1C(=O)C(F)(F)F [4-Chloro-2-(trifluoroacetyl)aniline hydrochl],106% and 98.3%,112,101,99.5,105,109,105,115
Nc1nc2c(ncn2[C@@H]2O[C@H](CO)[C@@H](O)[C@H]2O)c(=O)[nH]1 [Guanosine],87.3% and 93.1%,93.2,88.2,103,92.5,99.8,103,97.5
Cc1ccc(C(C)C)cc1O [Carvacrol],100% and 101%,98.7,95.5,99,99,100,92.8,100
COc1ccc(CC(C)NCC(O)c2ccc(O)c(NC=O)c2)cc1 (centres undefined) [Formoterol hemifumarate],97.2% and 93.9%,91.5,89.5,98.5,86.6,85.8,106,101
CC(C)(CCCCCC(O)CCCCCC(C)(C)C(=O)O)C(=O)O,103% and 96.8%,102,106,106,104,104,97.5,108
COC(=O)N[C@H](C(=O)N1CCC[C@H]1c1ncc(-c2ccc(-c3ccc(-c4cnc([C@@H]5CCCN5C(=O)[C@@H](NC(=O)OC)C(C)C)[nH]4)cc3)cc2)[nH]1)C(C)C,93.2% and 92%,89.7,72.4,83.9,78.2,88.5,84.6,84.3
O=C(O)CCCN1CCC(O[C@@H](c2ccc(Cl)cc2)c2ccccn2)CC1 [Bepotastine Besilate],89.5% and 84.3%,84.8,86.5,97.8,90.9,93.3,82.6,86.2
CONC(=O)c1ccccc1Nc1cc(Nc2cc(C)nn2C(C)C)ncc1Cl,91.8% and 101%,105,93.2,101,82.9,102,95.8,103
OCc1cc([C@@H](O)CNCCCCCCOCCOCc2c(Cl)cccc2Cl)ccc1O [Vilanterol Trifenate],85% and 94.3%,87,79.5,86.2,72.8,82.9,73.9,76.3
